Here are results for 23 molecules from PubChem BioAssay AID493169 (National Center for Advancing Translational Sciences (NCATS), 2011).

Inconclusive results are not listed. A call without a number means that no potency is given here. The source made the active and inactive calls. Calls come from the whole dose curve; as a rule, active = well fitted inhibition curve with a large enough effect; inconclusive = small, poorly fitted or top-dose-only effect; inactive = flat fitted curve, though single readings scatter.
Potency is the fitted concentration of half-maximal effect.

The assay can be described thus: CHOP2 Reporter Counterscreen Assay for Inhibitors of Ubiquitin-specific Protease USP2a.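 Note: activated enterokinase alone at 50 pM in a cell-free format rather than USP2a or CHOP2; nearly all actives have a fitted effect of over 55% in size.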 Particulars: purified enterokinase, fluorogenic substrate, 485/531 nm; series mostly up to 38.3 µM. The method in brief:
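Cell-free counterscreen with pre-activated enterokinase alone (50 pM final) in 20mM Tris-HCl pH 8.0, 2mM CaCl2, 2mM beta-mercaptoethanol, 0.05% CHAPS; compound preincubation 30 min RT, reporter substrate 25nM final, fluorescence read after 10 min (Ex 485/Em 531).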
On the technique in general: A counterscreen serves to expose hits that act by an unwanted route or on another target.
For `Cn1c(=O)c(C(=O)Nc2ncccc2O)c(O)c2ccccc21`, the Potency is 10 µM (active).

Consider `Cc1cc(C(=O)OCC(=O)c2cccc([N+](=O)[O-])c2)c2cccc(C)c2n1`, for which the Potency entry is “inactive”.

In the case of `CNS(=O)(=O)c1cccc(C(=O)OCC(=O)c2cc(C)n(-c3ccc4c(c3)OCO4)c2C)c1`, the Potency result was “inactive”.

Consider `COc1cc2cc(CN(CCN3CCCC3)C(=O)Nc3ccc(F)cc3)c(=O)[nH]c2cc1OC`, for which the Potency result is “inactive”.

For the molecule `O=C(COc1ccccc1)N1CCN(C(=O)Cc2ccccc2)CC1`, the Potency entry is “inactive”.

As for `Cc1ccc(S(=O)(=O)Nc2ccc(N3CCOCC3)cc2)cc1`, the Potency result is “inactive”.

For `CC(=O)N1CCCc2cc(S(=O)(=O)CCC(=O)N3CCN(c4cccc(C)c4)C(C)C3)ccc21` (stereo not drawn), the Potency result was “inactive”.

Turning to `O=C(CSc1nc(N2CCCCC2)nc(N2CCCCC2)n1)N1CCN(c2ccccc2)CC1`, the Potency result is “inactive”.

In the case of `Cc1c(N=C/C=C2\N(C)c3ccccc3C2(C)C)c(=O)n(-c2ccccc2)n1C`, the Potency result was “inactive”.

Take `CCOC(=O)C1CCCN(CC(=O)Nc2c(C(=O)OC)[nH]c3ccc(C)cc23)C1` (stereo not drawn): the Potency result was “inactive”.

Regarding `CCCCCCCC/C=C\CCCCCCCC(=O)NCCc1ccc(O)c(O)c1`, the Potency result is “inactive”.

`CC(C)OCCCNC(=O)CN1C(=O)CC(C)(C)S(=O)(=O)c2ccccc21`: the Potency entry is “inactive”.

In the case of `CCN(CC)S(=O)(=O)c1ccc(Cl)c(NC(=O)COC(=O)c2c(C)noc2C)c1`, the Potency result was “inactive”.

Turning to `CCOC(=O)Nc1ccc(S(=O)(=O)Nc2cc(C)nc(C)n2)cc1`, the Potency entry is “inactive”.

Turning to `CN1CCN(Cc2c(O)ccc3c(=O)c(Oc4ccccc4Cl)c(C(F)(F)F)oc23)CC1`, the Potency entry is “inactive”.

In the case of `CCCCCCCCCS(=O)(=O)N/N=C/c1cccc([N+](=O)[O-])c1`, the Potency entry is “inactive”.

Take `CCn1c(SCC(=O)NCCc2ccccc2)nnc1-c1cccs1`: the Potency result was “inactive”.

Take `C#CCOCCOCCOCCNc1nc(N2CCN(C(=O)CCCCCCCCCCNC(=O)Cn3cc(C[C@@H](C)O)nn3)CC2)nc(N2CCN(C(=O)CCCCCCCCCCNC(=O)[C@@H]([C@H](C)CC)n3cc(CCCCCN)nn3)CC2)n1`: the Potency is 5.62 µM (active).

Turning to `CCC(C)c1ccc(O)c(N)c1` (stereo not drawn), the Potency result was “inactive”.

For `O=C1CC(c2ccc(Cl)cc2)SC(N(c2ccccc2)c2ccccc2)=N1` (stereo not drawn), the Potency result is “inactive”.

For `Cc1ccc(NS(=O)(=O)c2cccc(C(=O)OCC(=O)NCc3ccco3)c2)cc1`, the Potency is 10 µM (active).

With `N#Cc1cccc(C(=O)N(CCc2ccccc2)Cc2cccs2)c1`, the Potency entry is “inactive”.

With `O=C(CSCCO)Nc1cccc2ccccc12`, the Potency result was “inactive”.
